Screens deposited in PubChem by National Center for Advancing Translational Sciences (NCATS).
Compounds with a hit are over-represented: about 19% of the library has one in this group of screens.
DT40 TDP1 CPT – qHTS for Inhibitors of human tyrosyl-DNA phosphodiesterase 1 (TDP1): qHTS in cells in presence of CPT | Potency, µM (highest dose often 46.2 µM), for the others: at the top dose activity change, negative = growth inhibition, hits mostly inhibitors | chicken DT40 Tdp1-/-;hTDP1 cells + 20 nM CPT, ATP luminescence, 48 h | hit rate 12% among 420,000; also: nearly all actives have a fitted effect of over 55% in size
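Chicken DT40 Tdp1-/- cells stably complemented with human TDP1 were seeded at 400 cells/well in medium containing 20 nM camptothecin, exposed to pin-transferred compounds, and grown at 37 °C for at least 48 hr. Viability was read as ATP luminescence.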
TDP1 inh – qHTS Assay for Inhibitors of Tyrosyl-DNA Phosphodiesterase (TDP1). AID 485290, 2010. hit rate 0.28% among 350,000. recombinant TDP1, AlphaScreen DNA substrate cleavage. Potency, µM (titrated, usually from 130 µM), for the others: at the highest dose activity change, negative = inhibition, most hits filed as inhibitors; also: nearly all actives have a fitted effect of over 40% in size
Target sequence (Q9NUW8 whole entry, looked up): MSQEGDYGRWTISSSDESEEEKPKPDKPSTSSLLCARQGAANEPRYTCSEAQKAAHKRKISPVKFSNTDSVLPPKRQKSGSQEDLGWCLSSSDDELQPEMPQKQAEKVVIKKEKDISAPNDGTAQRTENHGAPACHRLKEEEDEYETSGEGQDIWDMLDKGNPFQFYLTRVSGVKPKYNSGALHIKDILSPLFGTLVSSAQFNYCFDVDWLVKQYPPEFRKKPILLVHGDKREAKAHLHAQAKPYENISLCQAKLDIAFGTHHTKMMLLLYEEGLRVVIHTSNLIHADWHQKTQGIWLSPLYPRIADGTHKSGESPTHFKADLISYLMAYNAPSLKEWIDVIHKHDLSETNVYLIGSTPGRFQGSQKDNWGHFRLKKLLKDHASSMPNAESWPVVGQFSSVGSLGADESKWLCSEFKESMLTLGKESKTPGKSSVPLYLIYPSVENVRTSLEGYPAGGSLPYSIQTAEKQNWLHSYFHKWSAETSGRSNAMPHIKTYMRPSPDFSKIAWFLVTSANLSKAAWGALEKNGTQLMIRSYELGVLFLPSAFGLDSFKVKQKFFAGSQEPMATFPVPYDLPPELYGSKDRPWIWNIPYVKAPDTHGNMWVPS
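Compounds were preincubated with Tdp1 (1 nM final) for 15 min at room temperature before substrate (15 nM final) started a 5 min reaction; beads (10 ug/ml final) were then added for 10 min before AlphaScreen detection.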
RORgamma inh – qHTS for inhibitors of ROR gamma transcriptional activity; Nuclear receptor ROR-gamma (Mus musculus), P51450; AID 2551, 2010; Potency, µM (highest dose often 53.6 µM), for the others: at the top dose activity change, negative = inhibition, actives largely listed as inhibitors; Drosophila S2 Gal4-RORgamma UAS-luciferase reporter, 20 h; hit rate 5.4% among 310,000; also: nearly all actives have a fitted effect of over 60% in size
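Drosophila S2 cells stably expressing Gal4-DBD/mouse RORγ fusion under metallothionein promoter plus UAS-luciferase; compound 1 h, then 700 uM CuSO4 induction for 20 h at ambient temperature; inhibition read as reduced luminescence.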
DT40 TDP1 no CPT – qHTS for Inhibitors of human tyrosyl-DNA phosphodiesterase 1 (TDP1): qHTS in cells in absence of CPT; DT40 Tdp1-/- hTDP1 cells, no CPT, ATP luminescence, 48 h; Potency, µM (titrated, usually from 46.2 µM), without a hit: at the highest dose activity change, negative = growth inhibition, actives largely listed as inhibitors; hit rate 15% among 420,000; AID 686978, 2013; also: nearly all actives have a fitted effect of over 55% in size
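DT40 Tdp1-/-;hTDP1 cells, no CPT (DMSO vehicle only), 400 cells/well; compounds pin-transferred; ≥48 hr, 37 °C; CellTiter-Glo 30 min RT dark, luminescence read.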
VP16 counter – VP16 counterscreen qHTS for inhibitors of ROR gamma transcriptional activity. hit rate 3.5% among 310,000. Potency, µM (top dose mostly 53.6 µM), for inactives: at the highest dose activity, negative = inhibition, actives largely listed as inhibitors. Drosophila S2 Gal4-VP16 UAS-luciferase, luminescence, 20 h. AID 2546, 2010;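 also: Gal4-VP16 expression switched on by copper sulfate through the metallothionein promoter; nearly all actives have a fitted effect of over 50% in size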
* marks the source's active call; other numbers are inactive results; ? = inconclusive; / = not tested or not shown; ! = not active in a repeat; [ ] = another dose, or the depositor's remark. Calls follow the shape of the dose curve; as a rule, active = well fitted curve in the direction sought with a large enough effect; inconclusive = small, poorly fitted or top-dose-only effect, or another doubt; inactive = no such curve, though single readings can be large; an effect the other way counts as inactive or inconclusive. % is scaled to controls: 0 for no effect and ±100 for the full control effect; potency is read from the fitted curve at half-maximal effect.

SMILES	DT40 TDP1 CPT	TDP1 inh	RORgamma inh	DT40 TDP1 no CPT	VP16 counter
O=C(CCN1C(=O)/C(=C\c2ccccc2)SC1=S)N1CCCCC1	9.2µM*	0.0%	19.7%	10.3µM*	-6.1%
CN(CC(=O)Nc1ccc(F)cc1)C(=O)c1cccc(S(=O)(=O)N2CCN(c3ccc(F)cc3)CC2)c1	14.6µM*	/	/	13µM*	/
Cc1ccc2c(c1)C(c1ccc([N+](=O)[O-])cc1)=NNC(c1ccc(Br)cc1)=N2	-22.2%	4.7%	-17.1%	?	-3.0%
N#C/C(=C\c1ccccc1)C(=O)NNS(=O)(=O)c1cccc([N+](=O)[O-])c1	?	3.5%	/	3.3%	/
CC1CCc2c(sc3nnn(CCCCOc4ccc(Cl)cc4)c(=O)c23)C1 (stereo not drawn)	-8.3%	2.3%	/	-9.5%	/
CC(C)NC(=O)C1(C)CCN1Cc1cccc(C#N)c1 (stereo not drawn)	0.7%	/	/	-17.6%	/
COCc1cccc(-c2csc(C(C)(NC(C)=O)c3ccc(OC)cc3)n2)c1 (stereo not drawn)	18.4µM*	/	/	?	/
COc1cccc(C(C(=O)NCc2ccccc2)N2CCN(c3cccc(C)c3C)CC2)c1OC (stereo not drawn)	18.4µM*	/	/	18.4µM*	/
Cc1ccccc1NC(=O)Nc1ccccc1C(N)=O	10.3µM*	2.7%	-8.5%	?	9.7%
CS(=O)(=O)c1ncc(N(Cc2ccccc2)Cc2ccco2)c(C(=O)Nc2cccc(C(F)(F)F)c2)n1	?	-1.6%	/	?	/
Cc1cccc(OCC(=O)N/N=C\c2cn(C)c3ccccc23)c1	19.0%	5.6%	?	?	?
O=c1c2cc(Br)ccc2nc(-c2cccc(C(F)(F)F)c2)n1O	18.4µM*	9.0%	3.55µM*	10.3µM*	20µM*
CC(C)C(C)NC(=O)COc1ccc(OCc2ccccc2)cc1 (stereo not drawn)	?	2.6%	?	?	-11.3%
CCC(=O)NC(Nc1ncc(C)s1)(C(=O)OC)C(F)(F)F (stereo not drawn)	-12.3%	-2.6%	-7.9%	-8.6%	2.4%
COc1ccc(C2CC(O)(c3ccccc3)Oc3cc(OC)cc(OC)c32)cc1 (stereo not drawn)	23.1µM*	12.1%	?	?	0.7%
CN(C)c1ccc(C=c2c3ccccc3n3c2cc(-c2ccc(Cl)cc2)[n+]3C)cc1	4.11µM*	/	/	4.61µM*	/
O=C(c1ccc(S(=O)(=O)N2CCOCC2)cc1)N(c1ccc(F)cc1)C1C=CS(=O)(=O)C1 (stereo not drawn)	-0.6%	0.0%	-21.8%	-20.0%	-19.3%[0.365 µM]
COc1ccccc1N1CCN(C(=O)CSc2nc3ccccc3nc2Cc2ccc(C)cc2)CC1	16.4µM*	0.0%	/	?	/
COc1cc(/C=N/NC(=O)C(=O)NCC2CCCO2)ccc1O (stereo not drawn)	6.7%	5.5%	-2.9%	-2.8%	1.3%
COc1ccc(-c2cn3c(n2)sc2cc(C(=O)Nc4ccc(F)cc4Cl)ccc23)cc1	?	-7.8%	/	?	/
C[C@H](CO)N1C[C@H](C)[C@@H](CN(C)C(=O)Nc2ccc(C(F)(F)F)cc2)Oc2ccc(NC(=O)C3CCCCC3)cc2C1=O	?	-0.6%	/	?	/
Cc1ccsc1CCN1C(=O)N(c2ccccc2)C(=O)C1CC(=O)Nc1ccc(Cl)cc1 (stereo not drawn)	25.9µM*	-3.8%	/	?	/
N=C(N)SCP(=O)(c1ccccc1)c1ccccc1	20.6µM*	4.2%	12.8%	18.4µM*	-6.1%
Cc1cccc(NC(=O)Cn2c(O)c(N=NC(=O)c3ccccc3O)c3ccccc32)c1	-5.2%	-12.6%	24.6%[10 µM]	4.61µM*	?
c1ccc(-n2ncc3c(N4CCN(c5ccccn5)CC4)nc(N4CCCCCC4)nc32)cc1	-27.8%	-1.9%	?	-24.8%	-14.0%
SMILES	DT40 TDP1 CPT	TDP1 inh	RORgamma inh	DT40 TDP1 no CPT	VP16 counter
O=C(Nc1ccc(F)c(Cl)c1)C1Cc2c(-c3ccco3)ccnc2O1 (stereo not drawn)	23.1µM*	/	/	14.6µM*	/
CCN(CC)c1nc2n(c(=O)n1)CCN2CC	-3.9%	2.4%	4.0%	-8.1%	0.3%
COc1cccc(OC(=O)N2CCOCC2)c1	6.9%	7.9%	-10.2%	-14.3%	5.4%[10 µM]
CSCCC(NC(=O)c1ccccc1Br)C(=O)NCC1CCCCC1 (stereo not drawn)	-7.8%	-2.5%	2.3%	-16.9%	-3.9%
COC(=O)NC1(C(F)(F)F)C(=O)Nc2c1c(=O)n(C)c(=O)n2C (stereo not drawn)	-3.5%	-2.7%	3.1%	1.7%	0.6%
COc1ccc(N(CC(C)C)S(=O)(=O)c2nnc(NC(=O)c3ccco3)s2)cc1	?	3.6%	41.4%	20.6µM*!	1.5%
CSCCC(NC(=O)COc1ccccc1)C(=O)N(C)Cc1c(F)cccc1Cl (stereo not drawn)	20.6µM*	/	/	11.6µM*	/
COC(=O)N/N=C1\CCCc2c(C)cc(C)cc21	10.5%	2.5%	4.7%	-5.2%	-2.7%
CC(C)(C)OC(=O)C[C@@H]1C/C=C\C[C@@H](CC(=O)N(CCO)Cc2ccccc2)C(=O)N[C@@H](c2ccccc2)COC1=O	?	0.4%	/	23.1µM*	/
CC(=O)Nc1cccc(OCCCNC(=O)c2ccc(F)cc2)c1	4.9%	2.6%	9.6%	-7.7%	-11.6%
COc1ccccc1CNC(=O)c1cc(-c2cc(F)ccc2OC(C)C)n[nH]1	16.4µM*	/	/	20.6µM*	/
COc1ccc(C(=O)Nc2ccc(Cl)cc2C(=O)NCc2ccco2)cc1	5.17µM*	-2.5%	?	6.51µM*	-20.5%
O=C(COC(=O)c1ccc(CNS(=O)(=O)c2ccc(F)c(Cl)c2)cc1)NCC1CCCCC1	-8.9%	2.7%	-16.0%	-7.0%	-8.5%
CCc1nc2c(OCc3ccccc3C(=O)OC)cccn2c1N(C)C(=O)c1ccncc1	?	/	/	-23.4%	/
O=C(COc1ccc2ccccc2c1Br)NNC(=O)Nc1ccccc1	-15.5%	-2.5%	-18.7%	-10.2%	-25.1%
